Results on 12 compounds are retold here after PubChem BioAssay (NCATS).

Holding throughout (experiment): qHTS profiling for inhibitors of Plasmodium falciparum proliferation (AID 504749); further: nearly all actives have a fitted effect of over 60% in size
Conditions in all cases: P. falciparum in erythrocytes, SYBR Green DNA, 72 h; series mostly up to 28.7 µM
On the technique in general: qHTS replaces the single test concentration by a dilution series.

The subject of one test is CP215. In short, it runs like this: (§1)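 P. falciparum-infected erythrocytes (0.3% parasitemia, 2.5% hematocrit final) were exposed to compounds for 72 h at 37 C in 5% CO2, then lysed with SYBR Green buffer overnight at room temperature; parasite DNA fluorescence was normalized to artemisinin and DMSO controls.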
The next test relates to CP217. In short, it runs like this:
as §1

The test system of the next test is CP237. In short, it runs like this: as §1
The next test relates to CP238. Put shortly: as §1
The test system of the next test is CP247. In short, it runs like this:
as §1

Another test concerns CP250. Put shortly:
as §1

Another test has as its system CP252. In short, it runs like this: as §1
A further test has as its system CP256. In short, it runs like this:
as §1

Another test concerns CP260. Put shortly: as §1
Another test relates to CP265. Put shortly:
as §1

The test system of another test is CP266. Put shortly:
as §1

Another test deals with CP268. Put shortly: as §1
A further test has as its system CP269. In short, it runs like this:
as §1

The subject of the next test is CP286. Put shortly: as §1
A further test deals with CP291. In short, it runs like this:
as §1

The next test concerns CP297. Put shortly:
as §1

For another test, the system named is CP305. Put shortly: as §1
A further test relates to CP315. Put shortly:
as §1

The subject of a further test is CP325. Put shortly: as §1
In a further test the test system is CP262. Put shortly: as §1

Inconclusive results are not listed. Calls of active or inactive are those of the source. The call rests on the fitted dose curve; in most records, active means well fitted inhibition curve with a large enough effect; inconclusive means small, poorly fitted or top-dose-only effect; inactive means flat fitted curve, though single readings scatter.
Potency means the concentration at half of the fitted maximal effect.

With `CCNC(=O)[C@@H]1CCCN1C(=O)[C@H](CCCN=C(N)N)NC(=O)[C@H](CC(C)C)NC(=O)[C@@H](Cc1c[nH]c2ccccc12)NC(=O)[C@H](Cc1ccc(O)cc1)NC(=O)[C@H](CO)NC(=O)[C@H](Cc1c[nH]c2ccccc12)NC(=O)[C@H](Cc1cnc[nH]1)NC(=O)[C@@H]1CCC(=O)N1`, the Potency with CP215 was 13.5 µM (active); in the test with CP217, 7080 nM (active); with CP237, 3.55 µM (active); with CP238 it was 7080 nM (active); in the test with CP247 it was 7.08 µM (active); in the test on CP250, 8910 nM (active). Moreover, the Potency in the test on CP252 is 11200 nM (active); with CP256, 12600 nM (active); in the test with CP260 it was 3.55 µM (active); in the test with CP265, 7940 nM (active); in the test with CP266, 13.5 µM (active); in the test with CP268, 8.49 µM (active). Also, the Potency was 7.57 µM (active) in the test on CP269; 3160 nM (active) with CP286; 7.57 µM (active) with CP291; 6.75 µM (active) in the test on CP297; 7.57 µM (active) with CP305; 15.1 µM (active) in the test with CP315. The Potency in the test on CP325 is 12 µM (active).

Regarding `CC1(C)C(C=C(Cl)Cl)C1C(=O)OCc1cccc(Oc2ccccc2)c1` (configuration not stated), the Potency entry in the test with CP215, in the test on CP217, in the test on CP237, in the test on CP238, with CP247 and in the test with CP250 was “inactive” each time. The Potency result in the test with CP252, in the test on CP256, in the test on CP260, with CP262, in the test on CP265 and with CP266 was “inactive” in each case. Further, the Potency result in the test with CP268, in the test on CP269, with CP291, in the test on CP297, in the test on CP305 and in the test with CP315 was “inactive” in each case. Besides, the Potency entry in the test with CP325 was “inactive”.

Regarding `O=C(O)c1cc(=O)c2c3nc4ccccc4oc-3cc(=O)c2[nH]1`, the Potency entry with CP215, in the test on CP217, in the test on CP238, in the test with CP247, in the test on CP250 and with CP252 was “inactive” throughout. The Potency result with CP256, in the test on CP265, in the test with CP266, in the test with CP268, with CP269 and in the test on CP291 was “inactive” in each case. For the same compound, the Potency entry in the test with CP297, in the test on CP305, in the test with CP315 and in the test on CP325 was “inactive” each time. Further, the Potency in the test with CP237 is 2.82 µM (active); in the test with CP260, 12.6 µM (active).

For `CCCCC/C=C\C/C=C\CCCCCCCC(=O)O`, the Potency result in the test on CP215, in the test with CP217, in the test on CP237, in the test on CP238, with CP247 and in the test on CP250 was “inactive” each time. Also, the Potency entry with CP252, with CP256, with CP260, with CP262, with CP265 and in the test on CP266 was “inactive” throughout. In addition, the Potency result with CP268, with CP269, in the test on CP286, in the test on CP291, with CP297 and in the test with CP305 was “inactive” throughout. In addition, the Potency entry with CP315 and in the test on CP325 was “inactive” throughout.

Turning to `CCCCCCCC(=O)O`, the Potency entry in the test on CP215, in the test on CP217, with CP237, in the test on CP238, with CP247 and in the test with CP250 was “inactive” in each case. Also, the Potency result with CP252, in the test on CP256, with CP260, in the test on CP262, in the test on CP265 and with CP266 was “inactive” in each case. Besides, the Potency result in the test on CP268, in the test with CP269, with CP286, with CP297, with CP305 and with CP315 was “inactive” each time. The Potency result in the test with CP325 was “inactive”.

For `NC(=O)c1ncn(C2OC(CO)C(O)C2O)n1` (configuration not stated), the Potency result in the test with CP215, with CP217, with CP237, in the test on CP238, in the test on CP247 and in the test with CP250 was “inactive” each time. Further, the Potency entry in the test on CP252, in the test on CP256, with CP260, in the test with CP262, in the test with CP265 and with CP266 was “inactive” each time. The Potency result in the test on CP268, in the test on CP269, in the test with CP286, in the test with CP297, with CP305 and with CP315 was “inactive” in each case. Moreover, the Potency result in the test with CP325 was “inactive”.

As to `Nc1c(Br)cc(Br)cc1CNC1CCC(O)CC1` (configuration not stated), the Potency result in the test on CP215, with CP217, with CP238, in the test on CP247, in the test on CP250 and with CP252 was “inactive” throughout. For the same compound, the Potency entry in the test with CP256, with CP260, with CP262, in the test on CP265, in the test with CP266 and in the test on CP268 was “inactive” in each case. The Potency entry with CP269, in the test with CP291, with CP297, in the test with CP305, with CP315 and with CP325 was “inactive” each time.

For the compound `O=C(O)CCC(=O)C(=O)O`, the Potency result with CP215, in the test on CP217, with CP237, in the test with CP238, with CP247 and in the test with CP250 was “inactive” in each case. In addition, the Potency result with CP252, in the test with CP256, with CP260, with CP262, with CP265 and in the test on CP266 was “inactive” throughout. The Potency entry in the test with CP268, in the test on CP269, with CP286, with CP297, in the test with CP305 and with CP315 was “inactive” throughout. Besides, the Potency result in the test on CP325 is “inactive”.

As to `CCN(CC)Cc1cc(Nc2ccnc3cc(Cl)ccc23)ccc1O`, the Potency with CP215 is 0.128 µM (active); in the test with CP217, 112 nM (active); in the test with CP237, 0.0355 µM (active); in the test on CP238 it was 89.1 nM (active); in the test on CP247, 0.1 µM (active); in the test on CP250, 17.8 nM (active). The Potency was 100 nM (active) in the test on CP252; 89.1 nM (active) in the test with CP256; 0.02 µM (active) in the test on CP260; 72.1 nM (active) with CP262; 20 nM (active) in the test with CP265; 0.102 µM (active) in the test with CP266. Besides, the Potency in the test on CP268 is 0.051 µM (active); with CP269, 0.0455 µM (active); in the test with CP286 it was 31.6 nM (active); in the test on CP291 it was 0.0455 µM (active); with CP297, 0.0907 µM (active); in the test with CP305 it was 0.0405 µM (active). Further, the values for the Potency in the test on CP315 and with CP325 were 0.287 µM (active) and 0.0573 µM (active), respectively.

`CC1=CCC(C(C)(C)O)CC1` (configuration not stated): the Potency result in the test with CP215, with CP217, in the test with CP237, with CP238, in the test on CP247 and in the test on CP250 was “inactive” each time. Besides, the Potency entry in the test with CP252, in the test on CP256, with CP260, with CP262, in the test with CP265 and in the test with CP266 was “inactive” throughout. Also, the Potency entry in the test with CP268, in the test on CP269, in the test on CP286, with CP291, in the test on CP297 and in the test with CP305 was “inactive” in each case. Further, the Potency entry with CP315 and in the test on CP325 was “inactive” each time.

In the case of `COC(C(=O)C(O)C(C)O)C1Cc2cc3cc(OC4CC(OC5CC(O)C(O)C(C)O5)C(O)C(C)O4)c(C)c(O)c3c(O)c2C(=O)C1OC1CC(OC2CC(OC3CC(C)(O)C(O)C(C)O3)C(O)C(C)O2)C(O)C(C)O1` (configuration not stated), the Potency with CP215 is 2.39 µM (active); in the test on CP217 it was 282 nM (active); in the test on CP237, 0.1 µM (active); in the test on CP238 it was 251 nM (active); with CP250 it was 251 nM (active); in the test with CP252, 251 nM (active). Also, the Potency with CP256 is 316 nM (active); in the test with CP260, 0.126 µM (active); in the test with CP262 it was 2130 nM (active); in the test on CP265, 355 nM (active); in the test with CP266, 2.13 µM (active); with CP268, 1.69 µM (active). For the same compound, the Potency is 1.9 µM (active) with CP269; 126 nM (active) in the test with CP286; 1.69 µM (active) with CP291; 2.39 µM (active) in the test with CP297; 1.51 µM (active) with CP305; 3.79 µM (active) with CP315. Besides, in the test with CP325, the Potency is 3.01 µM (active).

In the case of `CC(C)=O`, the Potency entry with CP215, in the test on CP217, with CP237, with CP238, in the test on CP247 and in the test with CP250 was “inactive” in each case. The Potency result in the test with CP252, in the test on CP260, with CP262, with CP266, in the test with CP269 and in the test on CP286 was “inactive” each time. For the same compound, the Potency entry in the test on CP291, in the test with CP297, in the test on CP305, in the test with CP315 and in the test with CP325 was “inactive” in each case.
